tim23-1 inh – growth inhibitors of tim23-1 mutant yeast, primary screen, luminescence, uHTS; AID 463212, 2010; 330,000 compounds, 1.3% hits; S. cerevisiae tim23-1 growth, BacTiter-Glo luminescence, 24 h; inhibition, % at 20 µM;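 active = growth inhibition of the mutant yeast at or above 50%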;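 also: temperature-sensitive mutant grown at 25 °C; plate controls were DMSO-treated mutant yeast for no effect and medium wells lacking yeast for full effect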
NALP3 yeast inh – NALP3 inflammasome inhibitors in reconstituted yeast, primary screen, luminescence, uHTS. Yeast reconstituted NLRP3/ASC/caspase-1, beta-gal luminescence, 24 h. inhibition, % at 10 µM. 330,000 compounds, 0.39% hits. AID 2825, 2010;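 active = inhibition of 50% or more; inactive = inhibition below 50%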;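 also: plate controls were induced DMSO wells for no effect and uninduced yeast grown without galactose for full effect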
tim10-1 inh – growth inhibitors of tim10-1 mutant yeast, primary screen, luminescence, uHTS | S. cerevisiae tim10-1 ts strain growth, BacTiter-Glo, 24 h | inhibition, % at 20 µM | 330,000 compounds, 2.2% hits | AID 463190, 2010;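 active = inhibition of at least 40%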;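 also: mutant grown at 25 °C; 0% = DMSO wells with yeast and 100% = wells holding no yeast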
PfHsp90 yeast 2 – growth inhibition of PfHsp90-expressing yeast, primary screen, antimalarial PfHsp90 inhibitor project, S. cerevisiae, BacTiter-Glo luminescence, single point, set 2. inhibition, % at 9.4 µM. BacTiter-Glo ATP, 48 h; yeast lacking PDR1 and PDR3 efflux regulators. AID 504621, 2011. 310,000 compounds, 0.32% hits;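 active = every replicate shows inhibition above about 80%, whatever the replicate mean, limit read from the data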;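 also: 0% = DMSO neutral controls and 100% = 20 µM radicicol positive controls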
NALP1 inh – NALP1 inflammasome inhibitors in reconstituted yeast, colorimetric, S. cerevisiae, triplicate retest | inhibition, % at 10 µM | 280,000 compounds, 0.61% hits | S. cerevisiae NALP1/ASC/caspase-1 growth, X-gal OD620, 72 h; in the data active = inhibition mostly above about 24%, no sharp cut-off; inactive = mostly below about 32%
TIM10 inh – growth inhibitors of isogenic TIM10 control yeast, primary screen, counter-screen for tim10-1 yeast inhibitor project, luminescence, uHTS; inhibition, % at 10 µM; S. cerevisiae TIM10 strain growth, BacTiter-Glo luminescence, 24 h; 330,000 compounds, 1.4% hits; AID 463195, 2010;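 active = inhibition of 40% or more at the single tested concentration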;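 also: wild-type TIM10 isogenic control strain grown at permissive 25 °C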
* marks the source's active call; other numbers are inactive results; . = no result shown. Hits are enriched below; roughly 4.2% of the tested compounds scored in any of these assays.

SMILES	tim23-1 inh	NALP3 yeast inh	tim10-1 inh	PfHsp90 yeast 2	NALP1 inh	TIM10 inh
N#CCC(=O)N/N=C/c1cn(Cc2cccc3ccccc23)c2ccccc12	-20	-4	-5	-3	41*	6
CNC(=O)CCC(=O)Nc1ccc(C)cc1	14	4	-4	.	5	-10
CCn1c(NN)nc2sc3c(c2c1=O)CCC3	-16	1	-18	1	5	-6
CCCCCCOc1ccc(N2C(=O)CC(N3CCC(C(=O)OCC)CC3)C2=O)cc1 (stereo not given)	13	12	18	106*	62	30
O=C(NCCC1=CCCCC1)c1cnsn1	6	-4	12	-18	8	2
CC1=Nc2cc(C(=O)NCC3CCCO3)ccc2Sc2ccc(C)cc21 (stereo not given)	12	2	12	0	6	-8
COc1cc(-c2cc(-c3nnco3)c3ccccc3n2)cc(OC)c1OC	27	6	14	.	-6	6
CNc1ccc(/C=C2\COc3ccccc3C2=O)cc1[N+](=O)[O-]	9	35	10	19	3	1
CC1=NOC(=O)/C1=C\c1ccc(-c2ccc(Br)cc2)o1	.	.	.	105*	6	.
CN(CCNC(=O)CN1CCN(Cc2ccccc2Cl)C1=O)Cc1ccccc1	7	7	5	-16	45*	-4
O=C1CC(c2ccccc2)=NN1c1nc(-c2ccccc2)cs1	29	10	-34	92*	9	-6
CCOC(=O)N1CCN(c2ccccc2OC)CC1	39	24	-15	-8	31	1
Cc1ccccc1Nc1nc(N)c2ccccc2n1	27	17	28	42	14	23
O=C(COc1ccc([N+](=O)[O-])cc1)N(C1CCCCC1)C1CCS(=O)(=O)C1 (stereo not given)	-9	22	-3	.	.	1
CCc1ccc(S(=O)(=O)N(C(=O)c2ccncc2)c2ccc(OC(=O)c3ccncc3)cc2)cc1	23	8	-50	101*	35	-36
CC(=O)c1ccc(NC(=S)NC(=O)Cc2ccc(Cl)cc2)cc1	-22	15	-28	-4	0	-8
CCn1c(CNc2ccc(Cl)cc2)nnc1SCc1ccccc1	18	6	-50	93*	-13	15
O=C(c1ccc(Cl)cc1)N1CCN(c2ccc(F)cc2)CC1	40	-1	21	102*	-4	-6
CCOC(=O)c1cn(CC(=O)Nc2cccc(F)c2)nn1	8	12	1	-3	21*	1
Cc1cc(N2C(=O)C(O)=C(C(=O)c3ccc(C)o3)C2c2cccc(Oc3ccccc3)c2)no1 (stereo not given)	14	17	11	5	38*	2
COc1cccc(OC)c1C(=O)Nc1ccc(C(=O)c2ccncc2)cc1	20	12	3	-14	.	-3
N#Cc1ccccc1Cn1cc(C#N)c2ccccc21	-1	-11	9	-1	21	-7
Clc1ccsc1-c1ccc2ccccc2n1	9	11	19	-6	44*	-14
COc1ccc(S(=O)(=O)N2CCC(C(=O)NCCC(=O)NC3CC3)CC2)cc1	-2	17	-3	2	34*	-2
C(=N\Nc1ccc(-n2ccnc2)nn1)/c1ccccc1	-10	19	-11	-20	44*	3
SMILES	tim23-1 inh	NALP3 yeast inh	tim10-1 inh	PfHsp90 yeast 2	NALP1 inh	TIM10 inh
Cc1cc(C)n2nc3ccccc3c2n1	25	3	29	0	25*	12
Cc1cccc(C)c1OCC(O)CN1CCC(CN2C(=O)c3cccc4cccc(c34)C2=O)CC1 (stereo not given)	-6	24	19	6	43*	-1
CCc1ccc(Cn2nnc(C(=O)Nc3ccc(OC)cc3OC)c2N)cc1	15	4	16	-8	45*	4
Cc1cc(C)n(-c2ccc(C(=O)NCc3ccc(F)cc3)cc2)n1	14	10	10	20	29*	-9
Nc1cc(Cl)cc2c1-c1ccc(Cl)cc1C2	.	.	.	8	.	.
O=C(NCCN1CCCC1=O)C1CCC(=O)N(CCc2ccc(Cl)cc2)C1 (stereo not given)	4	-10	5	-8	32*	4
COc1cccc(CNC(=S)NC2CC2)c1	-1	14	-7	2	6	5
COCCCn1c(SCC(=O)N2CC(=O)Nc3ccccc32)nnc1-c1ccoc1C	3	1	5	-21	-12	4
COc1ccc(CNC(=S)N/N=C(/C)c2ccccc2)cc1	34	39	35	.	5	33
COCCNC(=O)CSc1ncnc2sccc12	9	-2	13	.	38*	-22
Fc1ccc(NC(=S)Nc2nccs2)cc1	34	43	14	-45	0	3
CCCCNC(=O)Oc1ccc(C(=O)N2c3ccccc3NC(=O)C2C)cc1 (stereo not given)	-14	19	-16	7	18	7
COc1cc(-c2nnc(SCc3cc(=O)oc4cc(O)c(O)cc34)o2)cc(OC)c1OC	-14	5	1	.	45*	-60
O=C1C=CC2(O[C@H](c3ccccc3)[C@@H](c3ccccc3)O2)[C@H](Sc2ccccc2O)C1	.	.	.	113*	.	.
Cc1ccc(N2C(=O)CC(Sc3ccccc3C(=O)O)C2=O)cc1 (stereo not given)	24	15	11	2	63*	19
COc1ccc(/C=N/NS(=O)(=O)c2ccc(F)cc2)cc1CN1CCSCC1	-1	2	-2	25	30*	6
O=S(=O)(CC(CN1CCCC1)N1CCCC1)c1ccc2ccccc2c1 (stereo not given)	-18	41	30	2	52*	4
CCOc1ccc(OCCC(=O)OCC(=O)NCCc2ccc(S(N)(=O)=O)cc2)cc1	-5	1	1	19	.	4
COC(C[C@H]1O[C@H]1[C@H](O)COCc1ccccc1)OC	16	8	-1	20	.	8
O=C(O)CCCNC(=O)c1nn(Cc2ccccc2)c(=O)c2ccccc12	13	10	-13	-2	19	-9

Compound activity: PubChem BioAssay, several laboratories
